Results from PubChem BioAssay AID504652 (National Center for Advancing Translational Sciences (NCATS), 2011).
Where “and” joins values, the source holds several entries; their conditions need not be identical. Equal entries are not always repeated. Out of some 360,000 compounds screened, about 11,000 (3.1%) were called active. Rule as the data show it: active = activity change below about -30%; inactive = the rest. For the sample, actives were picked, then their nearest neighbours and some compounds at random. More than one record can exist for a structure, and the calls need not agree.

Each compound was assayed against D(1A) dopamine receptor (Homo sapiens) (UniProt P21728) (assay: Antagonist of Human D 1 Dopamine Receptor: qHTS). Conditions: HEK293 TREx D1 cells, calcium flux, dopamine EC80; at 10 µM; stronger effect = lower value.
Summary of the method: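 Compound effects on dopamine-evoked calcium signalling were measured in tetracycline-induced HEK293 Trex D1 cells. Dopamine at EC80 followed a 180 s compound pre-read, and fluorescence was tracked kinetically for 180 s more.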
% is scaled to controls: 0 for no effect and ±100 for the full control effect.

Chain of D(1A) dopamine receptor (Homo sapiens) (P21728 whole entry, looked up): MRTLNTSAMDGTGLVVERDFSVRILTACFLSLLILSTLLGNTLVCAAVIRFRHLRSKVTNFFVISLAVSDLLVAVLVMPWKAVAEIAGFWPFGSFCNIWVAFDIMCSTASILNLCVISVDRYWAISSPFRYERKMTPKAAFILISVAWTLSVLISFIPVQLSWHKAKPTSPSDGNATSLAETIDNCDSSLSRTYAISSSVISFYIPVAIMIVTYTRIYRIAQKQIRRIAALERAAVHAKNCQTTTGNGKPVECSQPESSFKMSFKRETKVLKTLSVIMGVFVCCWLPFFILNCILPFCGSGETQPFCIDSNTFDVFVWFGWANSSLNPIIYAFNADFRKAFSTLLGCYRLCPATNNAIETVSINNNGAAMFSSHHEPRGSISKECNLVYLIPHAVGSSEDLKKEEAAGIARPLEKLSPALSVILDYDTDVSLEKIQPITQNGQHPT

Structure (SMILES) | activity change, negative = inhibition
CC1Cc2cc(S(=O)(=O)CCC(=O)NCc3ccc(Cl)cc3)ccc2N1C(=O)C1CC1 (stereo unspecified) | -19.3% (inactive)
O=[S+]([O-])(c1ccc(OC(F)(F)F)cc1)N1CCN([S+](=O)([O-])c2ccc3c(c2)OCCO3)CC1 | -7.55% (inactive)
COC(=O)c1ccc2c(c1)N(CC(=O)Nc1ccc(C)c(C)c1)C(=O)c1ccccc1S2 | 10.3% (inactive)
CCCn1nc(Oc2nc(NC(C)C)nc(N(C)C)n2)ccc1=O | -79.5% (active)
COc1ccc(OC)c(-c2csc(-c3c(N)c(C(=O)c4ccccc4)n4ccccc34)n2)c1 | -9.07% (inactive)
O=C(NCc1ccccc1)c1ccc(CNc2c(N3CCCC3)c(=O)c2=O)cc1 | -9.38% (inactive)
COc1cccc(NC(=O)N2CCN(C(=O)c3nsc4ccccc34)CC2)c1 | -44.8% (active)
CSc1ncc(C(=O)NCc2ccccc2Cl)c(C(F)(F)F)n1 | 2.06% (inactive)
CC1(C)CN=C(N2CCN(c3ncnc4sc5c(c34)CCCC5)CC2)S1 | -2.14% (inactive)
Cc1ccc(O)c(NC(=S)NC(=O)COc2ccc(Br)cc2)c1 | -46.3% (active)
CCCCOc1ccc(CNC(=O)c2ccc3c(c2)N(C)C(=O)C2CCCCN32)cc1 (stereo unspecified) | 20.7% (inactive)
CCC1CCCCN1S(=O)(=O)c1ccc(NC(=O)c2cc(=O)c3ccccc3o2)cc1 (stereo unspecified) | -15.6% (inactive)
Cc1ccc(NC(=O)N2CCC(c3nc4c(nnn4Cc4c(F)cccc4Cl)c(=O)[nH]3)CC2)cc1 | -40.8% (active)
Cc1ccc(-c2nc3ccccn3c2Nc2c(C)cccc2C)o1 | -2.58% (inactive)
Cc1ccc(CNC(=O)c2c(O)nc3c(C)cccn3c2=O)cc1 | 16.2% (inactive)
CCOc1ccc(N(CC)S(=O)(=O)N2CCCC(C(=O)Nc3ccc(C(C)=O)cc3)C2)cc1 (stereo unspecified) | -25.1% (inactive)
Cc1ccccc1CN1CCC(CNC(=O)c2c(C)oc3ncnc(N4CCCCC4)c23)CC1 | -6.32% (inactive)
COc1ccc(C(=O)NCCn2nc(C)cc2C)cc1OC1CCN(C(C)=O)CC1 | 1.96% (inactive)
CCCCN(CCCNC(=O)c1cc(Nc2ccccc2OC)nc2ccccc12)c1ccccc1 | -1.02% (inactive)

Structure (SMILES) | activity change, negative = inhibition
Cc1cccc(NC(=O)c2nc(S(=O)(=O)Cc3ccccc3)ncc2Cl)c1 | -28.7% (inactive)
O=C(NCCCN1CCOCC1)c1ccccc1NS(=O)(=O)c1ccc(Br)cc1 | -0.557% (inactive)
CCn1c(C)c(C)c2cc(C(=O)N3CCN(c4cccc(C)c4C)CC3)ccc21 | 25% (inactive) and -43.2% (active)
Cc1cccc(-n2c(SCC(N)=O)nc3c(oc4ccccc43)c2=O)c1 | -16.4% (inactive)
CC(=O)c1cc(NC(=O)c2ccccc2)c(=O)oc1/C=C/N(C)C | 0.591% (inactive)
COc1cc(C(=O)OCC(=O)NC(C)CCc2ccccc2)cc(OC)c1OC (stereo unspecified) | 0.765% (inactive)
COc1cccc(N=C2SC(C(=O)Nc3cccc(Cl)c3)CC(=O)N2C)c1 (stereo unspecified) | -65.2% (active)
Cc1cc(C(F)(F)F)c(C#N)c(SCC(=O)NC2CC2)n1 | -10.9% (inactive)
Cc1ccc(S(=O)(=O)Nc2ccc3ncccc3c2)cc1 | -37.6% (active)
O=C(CCn1ccc2cc(S(=O)(=O)N3CCCC3)ccc21)NCc1cccc(Cl)c1 | 11.5% (inactive)
COc1ccc(NC(=O)C2CCN(S(=O)(=O)c3ccc4[nH]c(=O)oc4c3)CC2)c(OC)c1 | 1.07% (inactive)
CCN(CC(=O)Nc1ccc(S(=O)(=O)N2CCCC2)cc1)CC(=O)Nc1cccc(OC)c1 | -18.1% (inactive)
CCN1CCCC1CNC(=O)Cn1cnc2ccc(S(=O)(=O)N3CCC(C)CC3)cc2c1=O (stereo unspecified) | -45% (active)
CC(=O)c1cccc(NC(=S)N2CCCC2)c1 | -8.06% (inactive)
Cc1nn(C)c(C)c1NS(=O)(=O)c1ccc(OC(F)(F)F)cc1 | -90.7% (active)
O=C(/C=C/c1cccc([N+](=O)[O-])c1)NCCSCc1ccco1 | -26.7% (inactive)
O=c1c(=O)n(Cc2c(F)cccc2Cl)ccn1Cc1ccccc1 | -3.28% (inactive)
Cc1cccc2c1-c1sc(C(=O)Nc3ccc(F)cc3F)cc1CO2 | -14.5% (inactive)
Cc1nnc(NC(=O)C(c2ccccc2)c2ccccc2)s1 | 0.172% (inactive)

Structure (SMILES) | activity change, negative = inhibition
COc1cccc(COC(=O)C2CCN(S(=O)(=O)c3cccs3)CC2)c1OC | -15.5% (inactive)
CCn1nc(C)cc1C(=O)N1CCCC(C(=O)c2cccc(OC)c2)C1 (stereo unspecified) | 0.174% (inactive)
COC(=O)c1cc(NC(=O)c2cnc(SC)nc2-c2ccccc2)cc(C(=O)OC)c1 | -16.6% (inactive)
COC(=O)c1ccccc1NC(=O)Cn1c(=O)cc(C)c2c(C)nn(-c3cccc(Cl)c3C)c21 | 11.3% (inactive)
CCN(Cc1ccccc1)S(=O)(=O)c1cc(C(=O)O)ccc1OC | 27.7% (inactive)
CCOc1ccc(-c2cc3c(=O)n(CC(=O)NCc4ccc(OC)cc4)ccn3n2)cc1 | 8.73% (inactive)
Cc1cc(OCCCN2CCN(Cc3ccccc3)CC2)ccc1[N+](=O)[O-] | -35.7% (active)
Cc1cccc(N2CCN(C(=O)CCSCc3ccccc3F)CC2)c1C | 10% (inactive)
Cn1c(=O)oc2cc(S(=O)(=O)N3CCC(C(=O)Nc4ccc(OC(F)(F)F)cc4)CC3)ccc21 | -36.4% (active)
Cc1ccc(-c2nn3c(=O)cc(CN4CCN(C(=O)Nc5cccc(C(F)(F)F)c5)CC4)nc3s2)cc1 | 4.59% (inactive)
COc1ccc(-n2c(SCC(=O)NCc3cccs3)nnc2-c2ccoc2C)cc1 | -0.757% (inactive)
CCOc1cc(C(=S)N2CCOCC2)ccc1O | -0.874% (inactive)
COc1ccc(NS(=O)(=O)c2cccc(C(=O)NCCc3ccc(S(N)(=O)=O)cc3)c2)cc1 | -10.4% (inactive)
COc1cc(NC(=O)Nc2ccc(C)cc2)cc([N+](=O)[O-])c1 | -3.95% (inactive)
Clc1ccc(CSc2nncn3c2cc2occc23)cc1 | -0.2% (inactive)
COc1ccccc1-n1c(C)nc2cc(C(=O)NCc3ccc4c(c3)OCO4)ccc21 | -36.2% (active)
Cc1ccc(C)c(N2CCN(C(=O)Cc3c(C(=O)O)c(C)cn3C)CC2)c1 | 3.31% (inactive)
O=S(=O)(c1ccc(SCc2ccccc2)nc1)N1CCCCCC1 | 0.949% (inactive)
